About 79,000 compounds went through this panel and 15% of them were active in at least one assay; those are over-represented in the sample as a whole. Values without a mark were called inactive. Active and inactive are the calls of the source. No stated cut-off is given here; in the data, active means growth inhibition above about 70%; inactive means the rest. Where a SMILES comes first, the peptide text is derived from it. The star is where a group is joined. Fmoc = O=C(OCC1c2ccccc2-c2ccccc21)*; Boc = CC(C)(C)OC(=O)*
Assays:
[1] = NCI Yeast Anticancer Drug Screen. Data for the rad50 strain (AID 155);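 further: 0% = growth of vehicle-only cultures of the same strain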; details: S. cerevisiae rad50 strain growth inhibition, hits give high values
Summary of the method: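 Growth of the mutant yeast was measured after compound exposure and referenced to vehicle-treated cultures.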

[2] = NCI Yeast Anticancer Drug Screen. Data for the mec2-1 strain (AID 157); details: S. cerevisiae mec2-1 strain, hits give high values
Summary of the method: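 Growth inhibition is read against vehicle-treated controls after compound exposure of the mec2-1 yeast strain, which is defective in DNA damage repair or cell cycle control.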

[3] = NCI Yeast Anticancer Drug Screen. Data for the sgs1 mgt1 strain (AID 161);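 further: 0% = growth of cultures given vehicle only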; details: S. cerevisiae sgs1 mgt1 strain, hits give high values
Summary of the method: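 Percent growth inhibition was derived by comparing compound-exposed mutant yeast with vehicle-exposed cultures. The strain carries alterations in DNA damage repair.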

[4] = NCI Yeast Anticancer Drug Screen. Data for the cln2 rad14 strain (AID 165);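 further: 0% = growth equal to vehicle treated cultures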; details: S. cerevisiae cln2 rad14 strain, hits give high values
Summary of the method: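 Growth inhibition, relative to vehicle-treated controls, is the read-out. The test organism is a yeast strain with defined genetic alterations, cln2 rad14.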

[5] = NCI Yeast Anticancer Drug Screen. Data for the bub3 strain (AID 167); details: S. cerevisiae bub3 mutant strain, hits give high values
Summary of the method: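 Whole-cell yeast assay. The mutant strain was incubated with compounds, and growth inhibition was determined by comparison with vehicle-treated cells.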

[6] = NCI Yeast Anticancer Drug Screen. Data for the mlh1 rad18 strain (AID 175); details: S. cerevisiae mlh1 rad18 strain growth inhibition, hits give high values
Summary of the method: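 Cells of a genetically altered yeast strain, deficient in DNA damage repair, were treated with compound. Their growth was then compared with that of vehicle-treated cultures to give inhibition.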

[7] = at 5.0 µM (retest, dose inferred, filed as 0.5)
[8] = at 50.0 µM (retest, dose inferred, filed as 5.0)

Structure (SMILES) | growth inhibition [1, 7] [%] | growth inhibition [1, 8] | growth inhibition ([1]; at 50.0 µM) | growth inhibition [2, 7] [%] | growth inhibition [2, 8] | growth inhibition ([2]; at 50.0 µM) | growth inhibition [3, 7] [%] | growth inhibition [3, 8] | growth inhibition ([3]; at 50.0 µM) | growth inhibition [4, 7] [%] | growth inhibition [4, 8] | growth inhibition ([4]; at 50.0 µM) | growth inhibition [5, 7] [%] | growth inhibition [5, 8] | growth inhibition ([5]; at 50.0 µM) | growth inhibition [6, 7] | growth inhibition [6, 8] | growth inhibition ([6]; at 50.0 µM)
O=C(N/C(=C\c1ccccc1)C(=O)N1CCN(c2ccccc2)CC1)c1ccccc1 | -9 | 6% | 90.2% (active) | -4 | -2% | 93.2% (active) | -7 | 7% | 95.3% (active) | -12 | 0% | 87.8% (active) | -4 | 10% | 88.3% (active) | 0% | 6% | 91.7% (active)
COc1ccc(CNC(C#N)c2ccccc2)cc1OC (configuration not stated) | 7 | -2% | 99% (active) | 2 | -3% | 99.7% (active) | 3 | -2% | 99.7% (active) | 5 | -3% | 99.5% (active) | 1 | -4% | 99.6% (active) | 2% | -5% | 99.5% (active)
CC(CN(C)C)C(/C=C/c1ccc(Cl)cc1)=N\NC(=O)c1ccccc1 (configuration not stated) | 3 | 15% | 17.6% | 2 | 12% | -4.45% | 1 | -3% | -15.3% | 2 | 6% | -1.65% | -3 | -10% | -11.9% | 3% | -36% | 27.2%
CCn1c2ccccc2c2ccc(C3C(C(=O)OC)=C(C)NC(C)=C3C(=O)OC)cc21 | -3 | 8% | 79.4% (active) | -14 | 14% | 76% (active) | -2 | 9% | 80.8% (active) | -14 | 26% | 83.2% (active) | -6 | 15% | 85% (active) | 1% | 8% | 85% (active)
Cc1ccc(SCN2CCCCC2)cc1 (tested in a mixture with another compound) | 21 | 29% | 62% | 1 | 2% | 12.6% | 23 | 22% | 35.9% | -10 | 18% | 0.35% | -9 | 4% | 1.2% | 20% | 44% | 75.2% (active)
CCCCCCCCCCCCCCNC(=O)CCC(NC(=O)c1ccc(N(C)Cc2cnc3nc(N)nc(N)c3n2)cc1)C(=O)NCCCCCCCCCCCCCC (configuration not stated) | 28 | 94% (active) | 64.9% | 22 | 96% (active) | 84.7% (active) | 19 | 93% (active) | 86.3% (active) | 3 | 77% (active) | 45.1% | 24 | 93% (active) | 68.7% | 24% | 91% (active) | 20.8%
NC(=O)NOC(=O)c1ccccc1 | 42 | 97% (active) | 85.3% (active) | 6 | 97% (active) | 87.5% (active) | 18 | 95% (active) | 87.4% (active) | -7 | 96% (active) | 86.8% (active) | -4 | 95% (active) | 79.2% (active) | 21% | 97% (active) | 96.8% (active)
CC(C)(C)OC(=O)NCCCCC(NC(=O)OCC1c2ccccc2-c2ccccc21)C(=O)N1CCCC1C(=O)NCC(N)=O (stereo not drawn) (Fmoc-Lys(Boc)-Pro-Gly-NH2; configuration not given here) | 10 | 98% (active) | 86.8% (active) | 13 | 95% (active) | 94.4% (active) | 5 | 89% (active) | 90.3% (active) | 10 | 91% (active) | 82.8% (active) | -10 | 97% (active) | 93.1% (active) | 19% | 97% (active) | 93.3% (active)
O=C1CSC(c2c[nH]c3ccccc23)N1c1cccc(Cl)c1 (configuration not stated) | 10 | 93% (active) | 85.8% (active) | 8 | 97% (active) | 87.7% (active) | 16 | 87% (active) | 87.3% (active) | 6 | 95% (active) | 87% (active) | 16 | 97% (active) | 88.5% (active) | -5% | 97% (active) | 84.5% (active)
CC(c1ccccc1)n1c2ccccc2c2c(N)ncnc21 (configuration not stated) | 6 | 100% (active) | 78.4% (active) | -11 | 100% (active) | 86.8% (active) | 23 | 100% (active) | 89.5% (active) | -4 | 100% (active) | 90.8% (active) | 13 | 100% (active) | 90.3% (active) | 32% | 99% (active) | 91.9% (active)
Cc1cccc2c1C1c3c(C)cccc3C(O)CC1CC2O (configuration not stated) | 15 | 3% | 36.5% | -6 | -4% | 23.1% | -2 | 45% | 42.4% | -18 | -1% | 30.1% | -10 | 4% | 33.5% | 1% | 28% | 39.8%
O=C1C(Br)=C(Sc2ccc([N+](=O)[O-])cc2)C(=O)c2ccccc21 | 56 | 90% (active) | 93.5% (active) | 64 | 94% (active) | 96.7% (active) | 51 | 96% (active) | 96.6% (active) | 11 | 91% (active) | 84.2% (active) | 65 | 96% (active) | 96.6% (active) | 33% | 92% (active) | 97% (active)
CCOc1ccc(N=Nc2c(C)nn(C(=S)SC)c2OCC)cc1 | 10 | 54% | 99.3% (active) | -7 | 61% | 99.7% (active) | 4 | 74% (active) | 99.2% (active) | -13 | 27% | 99.5% (active) | -17 | 72% (active) | 99.3% (active) | -24% | 73% (active) | 99.5% (active)
CC(C)OC(=O)Oc1c(Cl)c(Cl)c(Cl)c(Cl)c1Cl | -3 | 97% (active) | 62% | 0 | 99% (active) | 50.6% | -2 | 98% (active) | 55% | 5 | 98% (active) | 15.9% | 2 | 99% (active) | 74.4% (active) | -1% | 96% (active) | 56.8%
NC(=S)NNc1c([N+](=O)[O-])cnn(-c2ccccc2)c1=O | 18 | 30% | 3.85% | -28 | 3% | 3.05% | -27 | -13% | 9.7% | -9 | 16% | 20.3% | -19 | 21% | -4.75% | -22% | -25% | 71.2% (active)
CCOC(=O)c1cc(Cl)nc2ccc(OC)cc12 | -3 | -30% | 0.05% | -3 | -30% | 9.35% | -4 | -31% | 20.3% | 0 | -41% | 40.9% | 6 | -12% | 49.4% | -2% | -25% | 15.4%
O=C(Nc1ccc(Cl)cc1)Nc1nnc(/C=C/c2ccc(Cl)c(Cl)c2)o1 | -1 | -4% | -6.15% | 1 | -91% | 19.4% | -1 | 0% | 3.6% | 1 | -4% | -14.2% | -44 | 7% | -4.75% | 1% | -16% | -12.1%
O=C(CN1CCOCC1)Nc1nc(-c2ccc(Cl)cc2)cs1 | 66 | 94% (active) | 79.6% (active) | 49 | 97% (active) | 53.8% | 60 | 99% (active) | 86.4% (active) | 46 | 90% (active) | 62% | 65 | 67% | 77.6% (active) | 76% (active) | 99% (active) | 85% (active)
Cc1cccc(C[N+](C)(C)CCCO)c1C | 1 | 1% | -6.15% | 4 | 0% | -24.6% | 3 | 1% | -0.35% | 2 | 1% | 46.1% | 0 | 1% | -1.9% | 0% | -3% | -4.7%

From PubChem BioAssay (NCI)
